The record followed here is PubChem BioAssay.

For part of these data: Results with a measured potency or affinity are listed apart. Active and inactive are the calls of the source.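 Rule for the calls, unless noted: active = compound raising the membrane signal above positive-control mean plus 3 SD in both repeats, and a primary screen hit; inactive = the rest.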

Assay [1] relates to TRPC4 beta (transient receptor potential cation channel C4), mouse. As to the kind of experiment: TRPC4 cation channel opening, retest – cell-based, Fluo4 calcium, HEK293 TRPC4beta/mu-opioid, duplicates, 10 µM, confirmation (AID 2426;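 active = fluorescence ratio normalized to control raised more than 50% in primary screen plus both repeat runs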). The following applies: Fluo4 calcium fluorescence, at 10 µM; active compounds read high.
For assay [2], the system named is transient receptor potential cation channel C4 beta (TRPC4), mouse. The experiment in a line: TRPC4 cation channel opening, second retest – cell-based, second round, Fluo4, HEK293 TRPC4beta/mu-opioid, 1 µM, confirmation (AID 2461;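 active = primary screen active and over 50% activation in each of two duplicate runs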). The following applies: Fluo4 calcium fluorescence, at 1 µM; active compounds read high.
The test system of assay [3] is TRPC4 (transient receptor potential cation channel C4 beta), mouse. As to the kind of experiment: potentiation of DAMGO EC20 TRPC4 response – cell-based, second round, Fluo-4, HEK293 TRPC4beta/mu-opioid, 1 µM, confirmation (AID 2554;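 active = primary screen hit whose fluorescence ratio, in both repeats, exceeds the weak agonist control mean by 3 SD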). Conditions: DAMGO EC20, Fluo-4 calcium flux, at 1 µM; active compounds read high.
The test system of assay [4] is TRPC4 beta (transient receptor potential cation channel C4), mouse. The experiment in a line: potentiation of DAMGO EC20 TRPC4 response – cell-based, Fluo-4, HEK293 TRPC4beta/mu-opioid, confirmation (AID 2555;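 active = primary screen hit whose calcium fluorescence ratio, in both repeats, exceeds the weak agonist control mean by 3 SD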). The following applies: DAMGO EC20, Fluo-4 calcium flux, at 10 µM; active compounds read high. For orientation: Calcium flux is commonly read through the fluorescence of an indicator in the cells.

Assay [5] concerns the target Short transient receptor potential channel 4 (Mus musculus) (UniProt Q9QUQ5). The experiment in a line: blockers of DAMGO-evoked TRPC4 calcium flux – cell-based, Fluo4, HEK293 TRPC4beta/mu-opioid, confirmation (AID 2636;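 active = calcium signal cut by more than 3 SD below the full-agonist control yet still positive, in both repeats and the earlier primary screen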). The following applies: at 10 µM; active compounds read high.
For assay [6] the target is unchanged. The experiment in a line: blockers of DAMGO-evoked TRPC4 calcium flux – cell-based, second round, Fluo4, HEK293 TRPC4beta/mu-opioid, 1 µM, confirmation (AID 2637;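 active = calcium signal ratio cut to more than 3 SD under the fully stimulated control mean yet still positive, in both repeats and the primary screen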). The following applies: at 1 µM; active compounds read high.
Assay [7] has the same target. As to the kind of experiment: calcium entry via TRPC4 opening agents – cell-based, HEK293 TRPC4/mu-opioid, Fluo-4 calcium, dose response (AID 434937;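 active = primary screen activator hit with a dose response curve and TRPC4 channel activation at any tested dose; inactive = no activation, no dose response, or not a primary hit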).
Assay [8] shares this target. The experiment in a line: potentiation of DAMGO-evoked TRPC4 calcium signal – cell-based, HEK293 TRPC4/mu-opioid, Fluo-4 calcium, EC20 DAMGO, dose response (AID 434941;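 active = earlier screen potentiator hit that boosts the TRPC4 ion channel at some dose, with a dose response; inactive = no potentiation, no dose response, or not a prior hit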;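 note: calcium entry triggered by an EC20 dose of DAMGO at the co-expressed mu-opioid receptor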).
For assay [9] the target is unchanged. As to the kind of experiment: block of DAMGO-driven TRPC4 calcium entry – cell-based, HEK293 TRPC4/mu-opioid, Fluo-4 calcium, dose response (AID 434942;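 active = primary screen inhibitor hit that blocks the TRPC4 channel at some tested dose, yielding a dose curve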).
Assay [10] concerns the target Short transient receptor potential channel 6 (Mus musculus) (UniProt Q61143). As to the kind of experiment: TRPC6 blockade by TRPC4 inhibitor hits – cell-based, HEK293, membrane potential dye, duplicate, selectivity assay for TRPC4 inhibitor project, confirmation (AID 434948;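 active = active in primary screen and both duplicates, each dropping signal beyond three positive-control SD with fluorescence still positive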). Conditions: HEK293 TRPC6, membrane potential dye fluorescence, at 10 µM, stimulated with maximal-effect acetylcholine; active compounds read high.

Assay [11] has the same target. As to the kind of experiment: TRPC6 opening by TRPC4 activator hits – cell-based, HEK293, membrane potential dye, duplicate, selectivity assay for TRPC4 activator project, confirmation (AID 434950;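 active = membrane potential signal rise above negative control mean plus 3 SD in both duplicates, also active in the earlier TRPC4 screen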). Conditions: HEK293 TRPC6, membrane potential fluorescence, at 10 µM; activation: active compounds read high; outcome: activation.
Assay [12] has the same target. The experiment in a line: positive modulators of mouse TRPC6 channel – HEK293 cells, membrane potential dye, duplicate, selectivity assay for TRPC4 potentiator project, confirmation (AID 434952). The following applies: HEK293 TRPC6, membrane potential dye fluorescence, at 10 µM, maximal acetylcholine added after compound; active compounds read high.
Assay [13] addresses Short transient receptor potential channel 4 (Mus musculus) (UniProt Q9QUQ5). The experiment in a line: calcium flux activators in TRPC4/5HT1a cells, counter-screen for TRPC4 activator project, cell-based, second counter screen, HEK293 TRPC4/5HT1a, Fluo-4 (AID 434977;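 active = calcium signal rise above buffer-control mean plus 5 SD in both duplicates, and also a hit in the primary screen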). Conditions: Fluo-4 calcium flux, at 10 µM; active compounds read high.
Assay [14] is described as follows: serotonin-gated TRPC4 signal block – cell-based, second counter screen, HEK293 TRPC4/5HT1a, Fluo-4, counter-screen for TRPC4 inhibitor project, confirmation (AID 434978;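 active = primary screen active whose calcium signal fell more than 3 SD beyond the full-serotonin control mean in both duplicate plates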;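 note: serotonin given first at submaximal then at maximal dose after compound preincubation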). Conditions: Fluo-4 calcium flux, at 10 µM, serotonin added to trigger calcium flux; active compounds read high. Background: A counterscreen serves to expose hits that act by an unwanted route or on another target.

In assay [15] the test system is TRPC4 (mouse), co-expressed with 5HT1a in HEK293. The experiment in a line: enhancement of serotonin-evoked TRPC4 response – cell-based, second counter screen, HEK293 TRPC4/5HT1a, Fluo-4, counter-screen for TRPC4 potentiator project, confirmation (AID 434979;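 active = signal rise over 3 SD above mean of control wells given weak agonist, in both repeats and first screen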). The following applies: Fluo-4 calcium flux, at 10 µM, serotonin added at its EC20 dose; active compounds read high.

A short description of assay [16]: nonspecific calcium rise without TRPC4 – cell-based, HEK293 mu-opioid receptor line, counter-screen for TRPC4 activator project, confirmation (AID 449723;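 active = hit in primary screen, with calcium signal over 5 SD above buffer well mean in both duplicates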;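 note: counter screen cells carry the mu-opioid receptor alone and lack TRPC4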). The following applies: HEK293 mu-opioid cells, Fluo-4 calcium fluorescence, at 10 µM; active compounds read high.
Assay [17] can be described thus: nonspecific potentiation of DAMGO calcium response – cell-based, HEK293 mu-opioid receptor line, counter-screen for TRPC4 allosteric potentiator project, confirmation (AID 449724;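 active = calcium signal rise more than 3 SD above the low-dose agonist control mean, in both duplicate plates and the primary screen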;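 note: HEK293 cells carrying mu-opioid receptor only with no TRPC4 channel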). Conditions: HEK293 mu-opioid receptor cells, Fluo-4 calcium flux, at 10 µM, compound added before EC20 DAMGO stimulus; active compounds read high.

Sequence of Short transient receptor potential channel 4 (Mus musculus) (Q9QUQ5 whole entry, looked up): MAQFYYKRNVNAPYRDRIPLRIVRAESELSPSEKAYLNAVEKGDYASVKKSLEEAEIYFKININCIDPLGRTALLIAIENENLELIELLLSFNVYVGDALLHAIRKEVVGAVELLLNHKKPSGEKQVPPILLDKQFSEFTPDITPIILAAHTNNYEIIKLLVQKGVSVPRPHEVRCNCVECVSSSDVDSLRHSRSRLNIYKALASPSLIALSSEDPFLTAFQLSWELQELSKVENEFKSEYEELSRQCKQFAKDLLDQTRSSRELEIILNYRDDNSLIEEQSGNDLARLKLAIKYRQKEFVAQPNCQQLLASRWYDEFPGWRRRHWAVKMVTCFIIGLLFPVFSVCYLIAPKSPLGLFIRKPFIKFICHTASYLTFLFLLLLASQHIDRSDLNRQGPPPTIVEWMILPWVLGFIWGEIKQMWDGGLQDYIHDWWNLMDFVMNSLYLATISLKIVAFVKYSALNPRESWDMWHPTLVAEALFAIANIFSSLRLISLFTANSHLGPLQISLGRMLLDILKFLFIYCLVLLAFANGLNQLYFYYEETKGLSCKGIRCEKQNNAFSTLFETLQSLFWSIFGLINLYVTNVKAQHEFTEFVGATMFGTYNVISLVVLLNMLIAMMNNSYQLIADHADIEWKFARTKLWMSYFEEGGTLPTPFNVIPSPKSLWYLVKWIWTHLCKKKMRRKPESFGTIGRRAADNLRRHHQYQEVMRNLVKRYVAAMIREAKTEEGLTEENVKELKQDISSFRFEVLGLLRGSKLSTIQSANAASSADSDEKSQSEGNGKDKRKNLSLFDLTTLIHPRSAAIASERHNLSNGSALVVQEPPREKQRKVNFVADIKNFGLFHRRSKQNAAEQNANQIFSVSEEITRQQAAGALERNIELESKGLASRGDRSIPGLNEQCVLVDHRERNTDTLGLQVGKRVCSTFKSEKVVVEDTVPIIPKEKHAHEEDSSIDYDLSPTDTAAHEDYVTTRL
Sequence of Short transient receptor potential channel 6 (Mus musculus) (Q61143 whole entry, looked up): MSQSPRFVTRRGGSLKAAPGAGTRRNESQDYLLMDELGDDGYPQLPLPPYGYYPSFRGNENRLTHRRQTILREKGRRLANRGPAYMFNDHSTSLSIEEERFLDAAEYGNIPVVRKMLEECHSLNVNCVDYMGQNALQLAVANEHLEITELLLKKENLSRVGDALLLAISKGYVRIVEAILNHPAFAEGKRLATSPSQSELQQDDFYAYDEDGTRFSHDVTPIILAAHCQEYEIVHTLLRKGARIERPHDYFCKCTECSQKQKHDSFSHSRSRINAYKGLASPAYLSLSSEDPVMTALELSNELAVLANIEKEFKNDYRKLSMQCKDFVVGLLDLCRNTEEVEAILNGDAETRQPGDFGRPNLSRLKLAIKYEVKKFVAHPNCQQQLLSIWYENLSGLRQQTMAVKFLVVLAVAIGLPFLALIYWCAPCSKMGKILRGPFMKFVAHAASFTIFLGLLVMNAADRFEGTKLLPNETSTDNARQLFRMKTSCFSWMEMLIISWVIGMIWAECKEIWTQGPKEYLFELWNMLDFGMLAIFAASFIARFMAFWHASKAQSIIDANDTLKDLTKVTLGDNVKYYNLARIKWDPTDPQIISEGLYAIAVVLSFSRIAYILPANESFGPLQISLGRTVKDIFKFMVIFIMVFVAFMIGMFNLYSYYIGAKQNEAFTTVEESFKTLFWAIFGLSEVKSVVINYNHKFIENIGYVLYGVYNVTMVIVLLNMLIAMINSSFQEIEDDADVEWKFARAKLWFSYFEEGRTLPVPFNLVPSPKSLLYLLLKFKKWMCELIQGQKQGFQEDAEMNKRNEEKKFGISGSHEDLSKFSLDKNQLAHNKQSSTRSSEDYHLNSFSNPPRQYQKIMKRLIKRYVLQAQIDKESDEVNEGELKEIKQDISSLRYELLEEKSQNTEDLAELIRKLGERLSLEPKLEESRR

As for `O=C(Nc1ccc(Cl)c(Cl)c1)N(CCCN1CCOCC1)Cc1cccs1`, the outcome in assay [1], in assay [2], in assay [3], in assay [4], in assay [5] and in assay [6] was inactive. In addition, the result in assay [7], in assay [8], in [9], in assay [10], in assay [11] and in [12] was inactive. The result in assay [13], in assay [14], in [15], in [16] and in [17] was inactive.
Regarding `CCOC(=O)c1cnc2ccc(Cl)cc2c1NCCN(C)C`, the result in [1], in [2], in [3], in assay [4], in assay [5] and in [6] was inactive. The outcome in assay [7], in assay [8], in assay [9], in [10], in [11] and in assay [12] was inactive. Moreover, the result in assay [13], in assay [14], in [15], in assay [16] and in [17] was inactive.
With `CC1CCc2c(C(=O)N3CCN(S(=O)(=O)c4cccs4)CC3)csc2C1` (stereo not given), the outcome in assay [1], in assay [2], in [3], in assay [5], in [6] and in assay [7] was inactive. Besides, the result in assay [8], in assay [9], in [10], in [11], in assay [12] and in assay [13] was inactive. The result in assay [14], in assay [15], in [16] and in assay [17] was inactive. Besides, in assay [4], the potentiation was 22% (active).
Turning to `COC(=O)c1ccc(/C=N/N2CCN(Cc3ccc(C)cc3C)CC2)cc1`, the outcome in assay [1], in [2], in assay [5], in assay [6], in assay [7] and in [8] was inactive. The result in [9], in assay [10], in assay [11], in [12], in assay [13] and in [14] was inactive. In addition, the outcome in [16] and in assay [17] was inactive. The potentiation is 6% (active) in assay [3], 22% (active) in assay [4] and 28.6% (active) in assay [15].
`CCN(CC)CCNc1ccc(Cl)cc1[N+](=O)[O-]`: the outcome in assay [1], in assay [2], in assay [4], in assay [5], in [6] and in [7] was inactive. Also, the outcome in [8], in [9], in [10], in assay [11], in [12] and in [13] was inactive. In addition, the result in assay [14], in [16] and in assay [17] was inactive. In addition, the potentiation in [3] is 31% (active); in assay [15], 17.9% (active).
Turning to `NC(=O)NCCN1CCN(c2ncc(C(F)(F)F)cc2Cl)CC1`, the outcome in [1], in assay [2], in assay [5], in assay [6], in assay [7] and in [8] was inactive. In addition, the outcome in [9], in [10], in assay [11], in assay [12], in [13] and in assay [14] was inactive. Moreover, the result in assay [16] and in [17] was inactive. The potentiation was 8% (active) in assay [3], 11% (active) in assay [4] and 22% (active) in [15].
Turning to `O=C(Nc1c(F)cc(F)cc1Br)c1cc(-c2ccc(O)cc2)on1`, the outcome in assay [1], in assay [2], in [3], in [4], in assay [5] and in [6] was inactive. For the same molecule, the result in assay [7], in [8], in assay [9], in assay [10], in assay [11] and in assay [12] was inactive. Moreover, the result in [13], in assay [14], in assay [15], in assay [16] and in assay [17] was inactive.
As for `CCN(CC)c1ccc(/C=N/NC(=O)CNC(=O)c2ccccn2)cc1`, the outcome in assay [1], in assay [2], in assay [3], in assay [4], in [5] and in assay [6] was inactive. The outcome in assay [7], in assay [8], in [9], in assay [10], in assay [11] and in [12] was inactive. The result in assay [13], in assay [14], in [15], in assay [16] and in assay [17] was inactive.
`CC1(C(=O)OCc2cc(=O)n3cc(Br)ccc3n2)CC1(Cl)Cl` (stereo not given): the outcome in assay [1], in assay [2], in assay [5], in [6], in [7] and in [8] was inactive. Further, the outcome in assay [9], in [10], in [11], in assay [12], in assay [13] and in assay [14] was inactive. The outcome in assay [16] and in [17] was inactive. Further, the potentiation in [3] was 15% (active); in [4] it was 84% (active); in assay [15], 56.2% (active).
As for `CN(C)CCCNc1nc(N)c([N+](=O)[O-])c(NCc2ccccc2)n1`, the outcome in [1], in [2], in assay [3], in [4], in assay [5] and in assay [6] was inactive. Also, the outcome in assay [7], in [8], in assay [9], in [10], in assay [11] and in assay [12] was inactive. Moreover, the result in [13], in assay [14], in assay [15], in assay [16] and in assay [17] was inactive.
For the molecule `Cn1c(=O)c2c(nc(CN3CCc4ccccc4C3)n2Cc2ccccc2)n(C)c1=O`, the outcome in assay [1], in assay [2], in [4], in [5], in assay [6] and in assay [7] was inactive. Further, the outcome in [8], in assay [9], in [10], in assay [11], in [12] and in [13] was inactive. Also, the outcome in assay [14], in assay [16] and in assay [17] was inactive. Moreover, the potentiation is 40% (active) in [3] and 97.6% (active) in [15].
As to `Cc1oc(-c2ccc(Cl)cc2)nc1CN1CCC(C(=O)N2CCc3ccccc3C2)CC1`, the outcome in assay [1], in [2], in [3], in assay [5], in assay [6] and in [7] was inactive. The outcome in assay [8], in [9], in assay [10], in [11], in assay [12] and in assay [13] was inactive. Besides, the result in [14], in assay [16] and in assay [17] was inactive. Also, the potentiation in [4] is 16% (active); in assay [15] it was 10.2% (active).
With `O=C(Nc1ccc2c(c1)OCO2)c1cnn2cccnc12`, the result in assay [1], in assay [2], in assay [3], in [5], in assay [6] and in [7] was inactive. Further, the outcome in assay [8], in [9], in assay [10], in assay [11], in assay [12] and in assay [13] was inactive. In addition, the outcome in [14], in assay [16] and in [17] was inactive. Further, the potentiation was 38% (active) in [4] and 48.5% (active) in assay [15].
With `O=[N+]([O-])c1cccc(CSc2nnc(Cc3ccccc3)n2-c2ccc(F)cc2)c1`, the result in assay [1], in [2], in assay [3], in [4], in [5] and in assay [6] was inactive. In addition, the result in [7], in [8], in assay [9], in assay [10], in assay [11] and in assay [12] was inactive. Also, the result in assay [13], in [14], in assay [15], in assay [16] and in assay [17] was inactive.
Regarding `CCC(=O)c1ccc(N2CCN(C(=O)c3ccccc3Br)CC2)c(F)c1`, the outcome in assay [1], in assay [2], in assay [3], in assay [4], in assay [5] and in [6] was inactive. The result in assay [7], in assay [8], in assay [9], in assay [10], in [11] and in assay [12] was inactive. The outcome in assay [13], in assay [14], in [16] and in assay [17] was inactive. Also, the potentiation in assay [15] is 19.2% (active).
